According to PubChem BioAssay:
Calls of active or inactive are those of the source. Unless noted, the rule behind the calls is not given here.

Columns and labels:
[1] = tested on: Wnt5a (protein binding on small-molecule microarray); test: small molecules binding Wnt5a protein – biophysical, small-molecule microarray, 635/667 nm fluorescence, primary screen (AID 1142); settings: 635 nm fluorescence, higher = more signal;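 note: fluorescence read at 667 nm with signal to noise per printed feature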
[2] = ATP-based viability of Huh7 replicon cells – cell-based, CellTiter-Glo luminescence, basal, 48 h, cytotoxicity control for HCV replication inhibitor project, primary screen (AID 1143); settings: higher = more signal, called active from +8 up or from −8 down;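 note: Huh7 hepatoma cells carrying a hepatitis C replication reporter with no stimulus; test concentration not given here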
[3] = Pseudomonas biofilm growth suppression – PAO1 strain, BacTiter-Glo luminescence, LB-PBS, primary screen (AID 1144); settings: P. aeruginosa PAO1 biofilm, 12 h, higher = more signal
[4] = basal CRE-LacZ reporter activity in PC12 – cell-based, unstimulated, primary screen (AID 1145); settings: no forskolin, luminescence, 4.5 h, higher = more signal, called active from +8 up or from −8 down
[5] = forskolin-driven CRE-LacZ activity in PC12 – cell-based, CRE-LacZ reporter, forskolin-stimulated, primary screen (AID 1146); settings: luminescence, 4.5 h, higher = more signal, called active from +8 up or from −8 down;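 note: PC12 cells with 6xCRE LacZ reporter stimulated by forskolin 10 µM; beta-galactosidase reporter signal reflecting CREB driven transcription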
[6] = target: Streptavidin (Streptomyces avidinii) (UniProt P22629); test: compounds binding control protein streptavidin – biophysical, small-molecule microarray, 635/667 nm fluorescence, artefact control for SMM compound annotation, primary screen (AID 1147); settings: higher = more signal;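 note: signal reflects streptavidin binding to arrayed compounds as a control protein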
[7] = probe aInhba binding on compound microarray – biochemical, small-molecule microarray, 635/667 nm fluorescence, primary screen (AID 1148); settings: higher = more signal;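 note: score merges 667nm spot fluorescence with signal-to-noise for antibody binding to printed compounds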
Torsin-1A (Homo sapiens) [8] = target: Torsin-1A (Homo sapiens) (UniProt O14656); test: TOR1A wild-type binding on microarray – cell lysate, small-molecule microarray, lysate, 635/667 nm, primary screen (AID 1149); settings: COS7 hTOR1A-WT lysate, 635 nm fluorescence, higher = more signal
Torsin-1A (Homo sapiens) [9] = target: Torsin-1A (Homo sapiens) (UniProt O14656); test: torsin A mutant lysate binding on microarrays – cell lysate, small-molecule microarray, COS7 lysate, 635/667 nm fluorescence, primary screen (AID 1150); settings: COS7 hTOR1A mutant lysate, 635 nm fluorescence, higher = more signal;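 note: score pools 667 nm emission and signal to noise measuring lysate protein binding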
[10] = tested on: Sonic hedgehog protein (Shh); test: Sonic hedgehog microarray binding compounds – biochemical, small-molecule microarray, 635/667 nm fluorescence, primary screen (AID 1151); settings: 635 nm fluorescence, higher = more signal;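 note: Shh protein binding to compounds spotted on small-molecule microarray slides; score combines spot fluorescence intensity with signal-to-noise across triplicate slides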
[11] = optical density shifts of acrAB sulA E. coli – strain DRC41, OD650, 48 h, E. coli filamentation inducer project, primary screen (AID 1152); settings: higher = more signal, called active from +8 up or from −8 down;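 note: E. coli MC1000 strain DRC41 lacking acrAB efflux pump and sulA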
[12] = probe aLefty1 binding on compound microarray – biochemical, small-molecule microarray, 635/667 nm fluorescence, primary screen (AID 1153); settings: higher = more signal;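 note: score merges spot fluorescence with signal-to-noise ratio from the scanned slide images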
[13] = plasmodial surface anion channel blockers, osmotic lysis – cell-based, P. falciparum Indochina, OD700, 1 h, primary screen (AID 1154); settings: P. falciparum Indochina infected RBC osmotic lysis, higher = more signal, called active from +8 up or from −8 down
[14] = plasmodial surface anion channel blockers, osmotic lysis – cell-based, P. falciparum Indochina, OD700, 2 h, primary screen (AID 1155);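 note: lysis reports solute entry through the parasite surface anion channel PSAC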; settings: P. falciparum Indochina infected erythrocytes, higher = more signal, called active from +8 up or from −8 down
[15] = changes in parasitized red cell lysis, either direction – P. falciparum Indochina, OD700, 3 h, PSAC antagonist project, primary screen (AID 1156); settings: P. falciparum-infected erythrocytes, osmotic lysis, higher = more signal, called active from +8 up or from −8 down
[16] = plasmodial surface anion channel blockers, osmotic lysis – cell-based, P. falciparum Indochina, OD700, 18 h, primary screen (AID 1157); settings: P. falciparum Indochina infected erythrocytes, osmotic lysis OD700, 18 h; higher = more signal, called active from +8 up or from −8 down
[17] = S6 kinase pathway phospho-S6 level changes – cell-based, A549, cytoblot, luminescence, serum-stimulated, primary screen (AID 1158); settings: 5 h, higher = more signal;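 note: serum-stimulated A549 lung adenocarcinoma cells; signal is phosphorylated S6 detected by cytoblot immunostaining with HRP secondary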
[18] = target: NADPH oxidase 2 (Homo sapiens) (UniProt P04839); test: compounds shifting NOX2 Amplex Red fluorescence – cell-based, HEK293-NOX2, PMA-stimulated, NOX inhibitor project, primary screen (AID 1159); settings: 45 min, higher = more signal, called active from +8 up or from −8 down; note: test concentration not given here
[19] = target: NADPH oxidase 4 (Homo sapiens) (UniProt Q9NPH5); test: compounds shifting NOX4 Amplex Red fluorescence – cell-based, HEK293-NOX4, tetracycline-induced, NOX inhibitor project, primary screen (AID 1160); settings: HEK293-NOX4, Amplex Red H2O2 fluorescence, 45 min; higher = more signal, called active from +8 up or from −8 down
[20] = target: NADPH oxidase 5 (Homo sapiens) (UniProt Q96PH1); test: compounds shifting NOX5 Amplex Red fluorescence – cell-based, HEK293-NOX5, NOX inhibitor project, primary screen (AID 1161); settings: HEK293-NOX5, ionomycin, 45 min, higher = more signal
NADPH oxidase 5 (Homo sapiens), sequence (Q96PH1 whole entry, looked up): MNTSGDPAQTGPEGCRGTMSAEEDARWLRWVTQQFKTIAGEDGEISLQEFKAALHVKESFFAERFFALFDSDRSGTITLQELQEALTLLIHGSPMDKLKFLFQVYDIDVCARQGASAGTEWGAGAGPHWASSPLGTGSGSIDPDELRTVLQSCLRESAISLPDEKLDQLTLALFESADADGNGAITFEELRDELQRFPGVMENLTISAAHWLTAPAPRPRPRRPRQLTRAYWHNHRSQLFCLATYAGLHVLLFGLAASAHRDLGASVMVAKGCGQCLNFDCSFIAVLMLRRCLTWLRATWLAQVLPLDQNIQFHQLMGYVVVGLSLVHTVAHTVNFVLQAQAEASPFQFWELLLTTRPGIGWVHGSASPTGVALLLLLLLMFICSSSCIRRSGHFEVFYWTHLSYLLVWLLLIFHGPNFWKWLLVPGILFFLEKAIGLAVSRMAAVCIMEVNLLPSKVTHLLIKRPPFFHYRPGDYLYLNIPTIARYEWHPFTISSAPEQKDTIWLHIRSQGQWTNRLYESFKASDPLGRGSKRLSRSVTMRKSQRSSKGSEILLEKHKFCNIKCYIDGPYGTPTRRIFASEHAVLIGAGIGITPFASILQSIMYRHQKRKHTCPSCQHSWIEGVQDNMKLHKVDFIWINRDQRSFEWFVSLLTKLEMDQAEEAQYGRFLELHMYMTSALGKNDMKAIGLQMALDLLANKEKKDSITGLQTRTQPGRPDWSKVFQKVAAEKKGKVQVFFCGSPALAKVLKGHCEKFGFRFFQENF

NADPH oxidase 2 (Homo sapiens), sequence (P04839 whole entry, looked up): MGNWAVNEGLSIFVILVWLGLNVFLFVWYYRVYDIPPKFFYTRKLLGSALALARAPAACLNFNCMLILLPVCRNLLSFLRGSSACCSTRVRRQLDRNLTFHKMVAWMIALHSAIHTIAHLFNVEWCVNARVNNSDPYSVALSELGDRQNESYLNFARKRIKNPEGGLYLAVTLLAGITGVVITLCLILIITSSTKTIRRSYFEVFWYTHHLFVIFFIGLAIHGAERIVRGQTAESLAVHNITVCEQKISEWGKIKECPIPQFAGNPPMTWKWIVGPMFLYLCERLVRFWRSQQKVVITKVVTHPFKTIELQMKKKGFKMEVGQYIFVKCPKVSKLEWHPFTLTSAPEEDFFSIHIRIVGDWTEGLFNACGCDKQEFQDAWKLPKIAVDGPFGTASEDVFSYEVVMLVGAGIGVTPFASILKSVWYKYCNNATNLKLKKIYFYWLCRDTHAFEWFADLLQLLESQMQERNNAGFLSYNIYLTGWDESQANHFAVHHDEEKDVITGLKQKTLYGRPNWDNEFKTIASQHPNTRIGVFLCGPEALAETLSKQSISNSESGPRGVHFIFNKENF
NADPH oxidase 4 (Homo sapiens), sequence (Q9NPH5 whole entry, looked up): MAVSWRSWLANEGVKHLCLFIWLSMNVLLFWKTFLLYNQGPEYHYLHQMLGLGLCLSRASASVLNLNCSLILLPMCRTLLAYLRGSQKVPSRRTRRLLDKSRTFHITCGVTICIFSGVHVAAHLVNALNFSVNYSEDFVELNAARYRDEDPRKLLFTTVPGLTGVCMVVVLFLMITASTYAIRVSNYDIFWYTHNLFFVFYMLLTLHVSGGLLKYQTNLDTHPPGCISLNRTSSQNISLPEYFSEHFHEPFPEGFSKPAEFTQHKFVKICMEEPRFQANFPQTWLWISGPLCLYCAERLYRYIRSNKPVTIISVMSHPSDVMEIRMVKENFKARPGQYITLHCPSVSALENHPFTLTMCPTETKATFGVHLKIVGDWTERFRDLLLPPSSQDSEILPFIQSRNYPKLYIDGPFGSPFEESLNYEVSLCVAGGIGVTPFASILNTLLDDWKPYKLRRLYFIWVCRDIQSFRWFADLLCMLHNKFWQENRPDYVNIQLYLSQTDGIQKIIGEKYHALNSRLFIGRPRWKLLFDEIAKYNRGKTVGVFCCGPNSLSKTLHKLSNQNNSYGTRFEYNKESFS
Streptavidin (Streptomyces avidinii), sequence (P22629 whole entry, looked up): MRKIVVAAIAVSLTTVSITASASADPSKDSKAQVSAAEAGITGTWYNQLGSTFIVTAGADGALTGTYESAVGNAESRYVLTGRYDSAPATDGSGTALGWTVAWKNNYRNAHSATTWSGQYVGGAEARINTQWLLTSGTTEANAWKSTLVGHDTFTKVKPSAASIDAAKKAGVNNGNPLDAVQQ
Torsin-1A (Homo sapiens), sequence (O14656 whole entry, looked up): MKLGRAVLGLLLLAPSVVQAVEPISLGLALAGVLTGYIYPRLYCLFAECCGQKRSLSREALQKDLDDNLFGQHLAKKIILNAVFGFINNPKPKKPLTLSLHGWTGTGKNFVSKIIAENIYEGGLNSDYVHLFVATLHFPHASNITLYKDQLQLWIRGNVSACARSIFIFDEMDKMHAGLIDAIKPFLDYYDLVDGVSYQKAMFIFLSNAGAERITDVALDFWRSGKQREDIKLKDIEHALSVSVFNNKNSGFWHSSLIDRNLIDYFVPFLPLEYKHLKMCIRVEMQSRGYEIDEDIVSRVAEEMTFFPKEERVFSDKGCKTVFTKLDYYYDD

C=C[C@@H](C)[C@H](OC(=O)Nc1ccc(SC)cc1)c1ccc(OCCO)cc1
composite z-score [1]: -0.403 | z-score [2]: -0.957 (inactive) | z-score [3]: -1.37 (inactive) | z-score [4]: 0.861 (inactive) | z-score [5]: -0.97 (inactive) | composite z-score [6]: -0.936 | composite z-score [7]: -0.259 | composite z-score (Torsin-1A (Homo sapiens) [8]): -0.582 | composite z-score (Torsin-1A (Homo sapiens) [9]): 0.695 | composite z-score [10]: 0.182 | z-score [11]: -0.605 (inactive) | composite z-score [12]: -0.33 | z-score [13]: 27.9 (active) | z-score [14]: 12 (active) | z-score [15]: 3.4 (inactive) | z-score [16]: 1.75 (inactive) | z-score [17]: 2.17 | z-score [18]: -0.329 (inactive) | z-score [19]: -0.14 (inactive) | z-score [20]: -0.18

C=C(COC)/C(=C/C[C@@H](OC(=O)c1ccncc1)c1cccc(OCCO)c1)c1cnc2ccccc2c1
composite z-score [1]: 0.381 | z-score [2]: -8.02 (active) | z-score [3]: -0.639 (inactive) | z-score [4]: 12.6 (active) | z-score [5]: 0.818 (inactive) | composite z-score [6]: 2.64 | composite z-score [7]: 0.248 | composite z-score (Torsin-1A (Homo sapiens) [8]): 1.16 | composite z-score (Torsin-1A (Homo sapiens) [9]): 2.74 | composite z-score [10]: 2.3 | z-score [11]: -0.0626 (inactive) | composite z-score [12]: 0.664 | z-score [13]: 18.8 (active) | z-score [14]: 6.49 (inactive) | z-score [15]: -1.32 (inactive) | z-score [16]: 1.29 (inactive) | z-score [17]: 0.507 | z-score [18]: -1.47 (inactive) | z-score [19]: -0.256 (inactive) | z-score [20]: -3.1

O=C1OCC=C[C@H]2OC34C=CCN(Cn5nnc6ccccc65)C(=O)[C@H]3N(CCCCCCO)C(=O)[C@@H]4[C@@H]12 (stereo not given in full)
composite z-score [1]: -0.277 | z-score [2]: 0.205 (inactive) | z-score [3]: 1.16 (inactive) | z-score [4]: 0.0484 (inactive) | z-score [5]: -0.116 (inactive) | composite z-score [6]: -0.701 | composite z-score [7]: 0.111 | composite z-score (Torsin-1A (Homo sapiens) [8]): -0.494 | composite z-score (Torsin-1A (Homo sapiens) [9]): -0.416 | composite z-score [10]: -0.104 | z-score [11]: -0.169 (inactive) | composite z-score [12]: 0.32 | z-score [13]: 1.99 (inactive) | z-score [14]: 0.89 (inactive) | z-score [15]: 1.15 (inactive) | z-score [16]: 0.648 (inactive) | z-score [17]: -0.394 | z-score [18]: 1.77 (inactive) | z-score [19]: -0.17 (inactive) | z-score [20]: 2.24

C=CC[C@@]12N=C(c3ccc(OCCCO)cc3)O[C@@H]1c1ccccc1N(CCS(=O)(=O)c1ccccc1)C2=O
composite z-score [1]: 0.518 | z-score [2]: -3.23 (inactive) | z-score [3]: -0.196 (inactive) | z-score [4]: -0.744 (inactive) | z-score [5]: -2.22 (inactive) | composite z-score [6]: 1.41 | composite z-score [7]: 0.136 | composite z-score (Torsin-1A (Homo sapiens) [8]): 0.558 | composite z-score (Torsin-1A (Homo sapiens) [9]): 0.264 | composite z-score [10]: 1.62 | z-score [11]: -0.309 (inactive) | composite z-score [12]: 0.199 | z-score [13]: 33.3 (active) | z-score [14]: 28.5 (active) | z-score [15]: 3.7 (inactive) | z-score [16]: 8.56 (active) | z-score [17]: 0.766 | z-score [18]: -1.55 (inactive) | z-score [19]: 0.599 (inactive) | z-score [20]: -1.91

O=C(O)[C@]1(Cc2ccccc2)N=C(c2ccc(OCCCO)cc2)O[C@@H]1c1ccccc1
composite z-score [1]: -0.159 | z-score [2]: -1.14 (inactive) | z-score [3]: 0.534 (inactive) | z-score [4]: -0.445 (inactive) | z-score [5]: -0.471 (inactive) | composite z-score [6]: -0.423 | composite z-score [7]: -0.119 | composite z-score (Torsin-1A (Homo sapiens) [8]): -0.639 | composite z-score (Torsin-1A (Homo sapiens) [9]): -0.411 | composite z-score [10]: -1.78 | z-score [11]: 0.585 (inactive) | composite z-score [12]: 0.104 | z-score [13]: 5.03 (inactive) | z-score [14]: -0.125 (inactive) | z-score [15]: -1.2 (inactive) | z-score [16]: 0.0743 (inactive) | z-score [17]: -0.174 | z-score [18]: 0.26 (inactive) | z-score [19]: 0.674 (inactive) | z-score [20]: 0.914

COc1ccc(C(O)C2C=CC3C(=O)N(Cc4ccccc4)C(=O)C3N2n2cnnc2)c2ccccc12 (stereo not given)
composite z-score [1]: -0.795 | z-score [2]: -3.64 (inactive) | z-score [3]: 0.038 (inactive) | z-score [4]: -0.126 (inactive) | z-score [5]: -0.138 (inactive) | composite z-score [6]: -0.677 | composite z-score [7]: -0.0136 | composite z-score (Torsin-1A (Homo sapiens) [8]): 1.95 | composite z-score (Torsin-1A (Homo sapiens) [9]): 0.432 | composite z-score [10]: -0.237 | z-score [11]: -0.855 (inactive) | composite z-score [12]: 0.425 | z-score [13]: 0.782 (inactive) | z-score [14]: -0.11 (inactive) | z-score [15]: 1.57 (inactive) | z-score [16]: -1.58 (inactive) | z-score [17]: 2.01 | z-score [18]: -2.98 (inactive) | z-score [19]: -0.674 (inactive) | z-score [20]: -3.65

COC(=O)[C@@]1(Cc2ccc(OC)cc2)[C@H]2c3cc(C(=O)N4CCCC4)n(CCc4cc5ccccc5[nH]4)c3C[C@H]2CN1C(=O)c1ccccc1
composite z-score [1]: 0.409 | z-score [2]: -1.84 (inactive) | z-score [3]: 0.497 (inactive) | z-score [4]: -0.189 (inactive) | z-score [5]: 0.375 (inactive) | composite z-score [6]: 1.58 | composite z-score [7]: 0.352 | composite z-score (Torsin-1A (Homo sapiens) [8]): 0.368 | composite z-score (Torsin-1A (Homo sapiens) [9]): 1.38 | composite z-score [10]: -0.309 | z-score [11]: -1.31 (inactive) | composite z-score [12]: 0.712 | z-score [13]: 4.17 (inactive) | z-score [14]: 0.852 (inactive) | z-score [15]: 1.45 (inactive) | z-score [16]: 1.11 (inactive) | z-score [17]: -0.231 | z-score [18]: 0.00439 (inactive) | z-score [19]: 0.319 (inactive) | z-score [20]: -3.28

COc1cc(OC)c(C(O)C2C=CC3C(=O)N(c4ccccc4)C(=O)C3N2Nc2ccc(C#N)cc2)cc1Br (stereo not given)
composite z-score [1]: 0.507 | z-score [2]: 0.411 (inactive) | z-score [3]: -0.245 (inactive) | z-score [4]: 2.17 (inactive) | z-score [5]: -0.475 (inactive) | composite z-score [6]: 1.9 | composite z-score [7]: 0.451 | composite z-score (Torsin-1A (Homo sapiens) [8]): 0.367 | composite z-score (Torsin-1A (Homo sapiens) [9]): 0.99 | composite z-score [10]: -0.186 | z-score [11]: -0.652 (inactive) | composite z-score [12]: 0.843 | z-score [13]: 25 (active) | z-score [14]: 11.4 (active) | z-score [15]: 1.39 (inactive) | z-score [16]: 1.76 (inactive) | z-score [17]: -0.962 | z-score [18]: -1.41 (inactive) | z-score [19]: -5.35 (inactive) | z-score [20]: -2.08
